Source: PubChem BioAssay AID652256 (National Center for Advancing Translational Sciences (NCATS), 2013)
The other results are listed elsewhere or left out. Calls of active or inactive are those of the source.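 How the source made its calls: active means a half-inhibiting concentration could be measured and was below 100 µM; inactive means the rest.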

system: Thioredoxin reductase 1 (TXNRD1), rat; assay: qHTS Assay for Inhibitors of Mammalian Selenoprotein Thioredoxin Reductase 1 (TrxR1): DTNB Assay; settings: purified TrxR1, DTNB reduction, A412
Description: The selenoprotein thioredoxin reductase (TrxR; EC 1.8.1.9) is a FAD containing homodimeric pyridine nucleotide-disulfide oxidoreductase with many cellular roles. Together with NADPH and its prime substrate thioredoxin (Trx), the enzyme forms the core of the Trx system. The mammalian Trx system exerts a wide spectrum of functions including redox regulation, antioxidant defense, regulation of transcription factors as well as support of cell growth and replication. Many of these functions involve the reduction of Trx, which may subsequently reduce a number of different substrates including ribonucleotide reductase, peroxiredoxins or NFkB. Mammalian TrxR itself also has a broad substrate specificity, reducing both protein and non-protein substrates, including low molecular weight compounds such as dehydroascorbate, lipoic acid, ubiquinone, and juglone. In addition, several drugs in clinical use for anticancer treatment are indeed known to target TrxR1. This orthogonal DTNB assay seeks to further characterize cherry picks. NIH Molecular Libraries Probe Production Network [MLPCN] NIH Chemical Genomics Center [NCGC] MLPCN Grant: MH090846 Assay Provider: Elias Arner, Karolinska Institute
15 nM TrxR1 is reduced by 250 microM NADPH in TE buffer [50 mM Tris-HCl (pH 7.5), 2 mM EDTA] in a 96-well microtiter plate. Compounds are then added and incubated for 30 min at 30 degrees C. During compound incubation, NADPH consumption is followed by the decrease in absorbance at 340 nm using a VersaMax microplate reader (Molecular Devices) to determine substrate potential of the compound. DTNB is subsequently added to a final concentration of 2.5 mM, and the formation of TNB- is followed at 412 nm at 30 degrees C to assess inhibitory activity of the compound.

Potency, active:
O=C(/C=C/c1ccco1)Nc1cccc(-c2nc3ccccc3[nH]2)c1 10300 nM, CC1CCN(C(=O)c2ccc(S(=O)(=O)Cc3cc(F)ccc3F)c([N+](=O)[O-])c2)CC1 317 nM, Cc1ccccc1-c1nc(CS(=O)(=O)CC(=O)N2CCc3ccccc3C2)c(C)o1 292 nM
